We go through 40 compounds from PubChem BioAssay.

As usually defined, the viability is a read-out of living cells in per cent, often relative to untreated cells.

Values without a mark were called inactive.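 How the source made its calls, unless noted: active means viability increase at or above a cutoff of the median across tested compounds plus 3 SD (cut at about 8.5% in these data, passing the limit was not always enough); inconclusive means some gains above the cutoff, reason not given; inactive means the rest.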 Results filed as inconclusive are left out.

The nature of the first experiment: viability gain of MRP-1-high H69AR cells under doxorubicin, pilot screen, MRP-1 activator project, CellTiter-Glo, duplicate (AID 807).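 Further: compound pretreatment 18-22 h then 72 h combined with doxorubicin; 0% = doxorubicin alone and 100% = vehicle without doxorubicin.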 Particulars: H69AR viability with doxorubicin, CellTiter-Glo luminescence; at 10 µM; stronger effect = higher value. (In ATP-based viability assays light output follows the ATP content of the culture.)
With `O=C(CSc1nc2c(cnn2-c2ccc(F)cc2)c(=O)[nH]1)N1CCCCCC1`, the viability increase was -3.34%.
With `CCNc1nnc(-c2ccccc2OC)s1`, the viability increase is -0.41%.
Consider `O=[n+]1c2c(n([O-])c3c1CCCC3)CCCCC2`, for which the viability increase was 0.93%.
On to `O=C(O)C1C(c2ccccc2)C(C(=O)OCc2ccco2)C1c1ccccc1` (stereo not given), for which the viability increase is -3.32%.
On to `CCOC(=O)Cc1nnc(NC(=O)C(CC)Sc2nc(C)cc(=O)[nH]2)s1` (stereo not given), for which the viability increase was -0.54%.
The same measure, in the same setting: to `Cc1ccc(OCCSc2cc(C)nc(N)n2)cc1` belongs 0.4%; to `O=C(NCCN1CCCC1)c1ccc(CS(=O)(=O)c2c(Cl)cccc2Cl)o1`, -0.97%.
The same measure, in the same setting: to `O=P(O)(CCc1ccccn1)CN1CCOCC1` belongs 1.31%; to `CCOC(=O)CN1Cc2cccc(C(=O)O)c2C1=O`, -0.75%.
With `CC(C)=C(NC(=O)c1ccccc1)C(=O)NCCCC(=O)O`, the viability increase was -0.03%.
In the case of `Cc1c(NS(=O)(=O)c2ccccc2)cc(Cl)c(O)c1C`, the viability increase was -5.19%.
On the same count and under the same terms, the same measure for `O=C(CN1C(=O)CSc2ncccc21)NCCN1CCOCC1`: -0.4%; for `CC/C(=C\C(=O)c1ccncc1)Nc1ccc(O)cc1`: -3.41%; for `Cn1c(=O)c2cc(NCc3ccccc3)nnc2n(C)c1=O`: -2.1%.
As to `Cc1oc2cc(O)ccc2c(=O)c1Oc1ccccc1Br`, the viability increase was -3.45%.
Consider `Cc1ccnc(NC2c3ccccc3C(=O)N2Cc2ccccc2Cl)c1` (stereo not given), for which the viability increase was -3.54%.
Turning to `CCN=C(Nc1ccc2c(c1)OCO2)SC1CC(=O)N(c2ccccc2F)C1=O` (stereo not given), the viability increase was -1.9%.
Consider `CC1(C(=O)NCc2cccnc2)CCC(=O)N1CCc1ccccc1` (stereo not given), for which the viability increase is -0.87%.
For the compound `Cc1nc2ccc(S(=O)(=O)NC(C(=O)N3CCC(C)CC3)C(C)C)cc2s1` (stereo not given), the viability increase is -2.02%.
Take `Fc1ccc(-c2nnc(-c3ccc(Cl)cc3Cl)o2)cc1`: the viability increase is -5.12%.
On to `COc1ccc(-c2[nH]c(-c3ccc(F)cc3)nc2SCC(=O)NCc2ccco2)cc1OC`, for which the viability increase is -2.49%.
Consider `NC(=O)c1ccc(N2CCCCC2)c(N2C(=O)C3C4C=CC(C4)C3C2=O)c1` (stereo not given), for which the viability increase was -2.98%.
On the same count and under the same terms, to `Cc1n[nH]c(C)c1S(=O)(=O)N(CC(=O)N1CCc2ccccc21)c1ccc(C(C)C)cc1` belongs -7.59%; to `CC(C)Oc1ccc(/C(O)=C2/C(=O)C(=O)N(CCCN3CCOCC3)C2c2ccncc2)cc1` (stereo not given), -3.89%.
Consider `COc1ccc(C)cc1NC(=O)C1CCCN(S(=O)(=O)c2c(C)noc2/C=C/N(C)C)C1` (stereo not given), for which the viability increase is -0.74%.
For the compound `COc1ccc(NC(=O)c2c(-c3ccccc3)noc2C)c(OC)c1`, the viability increase was -1.79%.
`CC(Sc1nnc(Cn2c(=O)sc3ccccc32)n1C)c1ccccc1` (stereo not given): the viability increase is 0.33%.
For `Brc1ccc(-c2noc(CCc3ccccc3)n2)o1`, the viability increase was 1.58%.
As for `CN1CCc2c(sc3c2C(=O)NC(c2ccc(-c4cccc(Cl)c4)o2)N3)C1` (stereo not given), the viability increase is -1.49%.
For `CC(OC(=O)c1cc[n+]([O-])cc1)C(=O)Nc1ccc(Cl)cn1` (stereo not given), the viability increase was -1.44%.
On the same count and under the same terms, the same measure for `CCOc1ccc(S(=O)(=O)Nc2ccccc2C(=O)NCC2CCCO2)cc1` (stereo not given): -0.84%; for `Cc1cc(N2CCN(C3CCCCC3)CC2)nc2cccc(O)c12`: -4%.
Turning to `CCCN(CC1CC1)S(=O)(=O)c1ccc(S(N)(=O)=O)cc1`, the viability increase is -1.41%.
Take `COc1ccccc1CNC(=O)c1cnc2sccn2c1=O`: the viability increase is -2.45%.
On to `NC(=O)C1CCN(CCCNC2CC(=O)N(Cc3ccc(N4CCCC4=O)cc3)C2=O)CC1` (stereo not given), for which the viability increase is -0.01%.
On to `Cc1ccc(C2=[N+]([O-])C3(CCCCC/C3=N\O)N(O)C2(C)C)o1` (stereo not given), for which the viability increase was -1.16%.
On to `NC(=O)C1(N2CCCCC2)CCN(C(=O)c2ccccc2)CC1`, for which the viability increase was -1.09%.
The same measure, in the same setting: to `CCOc1ccc(Cc2nnc(SCC(=O)c3ccc(OC)cc3)o2)cc1` belongs 0.28%; to `CC(C)CCNC(=O)CCS(=O)(=O)c1cccc2nonc12`, -1.75%.
Take `CCn1c(=O)cc(OCC(=O)N2CCc3ccccc32)c2ccccc21`: the viability increase was -3.92%.

A further experiment in a line: growth suppression of beta-catenin knockout HCT116, pilot screen, human colon tumor cells (AID 823;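 active means cell viability at or below a set limit in both duplicate runs, the limit being the all-compound median minus 4 SD, cut at about 23% in these data, passing the limit was not always enough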;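 further: 0% = wells killed by 20 µM Hyamine and 100% = untreated DMSO cell wells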). The conditions noted are these: CellTiter-Glo, 60 h, at 10 µM, stronger effect = lower value.
With `O=C(CSc1nc2c(cnn2-c2ccc(F)cc2)c(=O)[nH]1)N1CCCCCC1`, the viability is 94.2%.
In the case of `CCNc1nnc(-c2ccccc2OC)s1`, the viability is 96%.
With `O=[n+]1c2c(n([O-])c3c1CCCC3)CCCCC2`, the viability is 102%.
Regarding `O=C(O)C1C(c2ccccc2)C(C(=O)OCc2ccco2)C1c1ccccc1` (stereo not given), the viability is 89.5%.
Consider `CCOC(=O)Cc1nnc(NC(=O)C(CC)Sc2nc(C)cc(=O)[nH]2)s1` (stereo not given), for which the viability is 83.4%.
Still for that read-out and setting: the same measure for `Cc1ccc(OCCSc2cc(C)nc(N)n2)cc1`: 95.6%; for `O=C(NCCN1CCCC1)c1ccc(CS(=O)(=O)c2c(Cl)cccc2Cl)o1`: 106%.
As to `O=P(O)(CCc1ccccn1)CN1CCOCC1`, the viability was 92.6%.
`CCOC(=O)CN1Cc2cccc(C(=O)O)c2C1=O`: the viability was 95.6%.
`CC(C)=C(NC(=O)c1ccccc1)C(=O)NCCCC(=O)O`: the viability was 100%.
On the same count and under the same terms, the same measure for `Cc1c(NS(=O)(=O)c2ccccc2)cc(Cl)c(O)c1C`: 90.9%.
Consider `O=C(CN1C(=O)CSc2ncccc21)NCCN1CCOCC1`, for which the viability is 106%.
Consider `CC/C(=C\C(=O)c1ccncc1)Nc1ccc(O)cc1`, for which the viability was 92.8%.
Turning to `Cn1c(=O)c2cc(NCc3ccccc3)nnc2n(C)c1=O`, the viability is 67.5%.
In the case of `Cc1oc2cc(O)ccc2c(=O)c1Oc1ccccc1Br`, the viability is 94%.
The same measure, in the same setting: to `Cc1ccnc(NC2c3ccccc3C(=O)N2Cc2ccccc2Cl)c1` (stereo not given) belongs 73%; to `CCN=C(Nc1ccc2c(c1)OCO2)SC1CC(=O)N(c2ccccc2F)C1=O` (stereo not given), 97%.
On to `CC1(C(=O)NCc2cccnc2)CCC(=O)N1CCc1ccccc1` (stereo not given), for which the viability was 97%.
Same read-out and setting: to `Cc1nc2ccc(S(=O)(=O)NC(C(=O)N3CCC(C)CC3)C(C)C)cc2s1` (stereo not given) belongs 93.9%.
Regarding `Fc1ccc(-c2nnc(-c3ccc(Cl)cc3Cl)o2)cc1`, the viability is 70.6%.
As for `COc1ccc(-c2[nH]c(-c3ccc(F)cc3)nc2SCC(=O)NCc2ccco2)cc1OC`, the viability was 96.9%.
Same read-out and setting: to `NC(=O)c1ccc(N2CCCCC2)c(N2C(=O)C3C4C=CC(C4)C3C2=O)c1` (stereo not given) belongs 101%; to `Cc1n[nH]c(C)c1S(=O)(=O)N(CC(=O)N1CCc2ccccc21)c1ccc(C(C)C)cc1`, 89.6%; to `CC(C)Oc1ccc(/C(O)=C2/C(=O)C(=O)N(CCCN3CCOCC3)C2c2ccncc2)cc1` (stereo not given), 93.3%.
Same read-out and setting: the same measure for `COc1ccc(C)cc1NC(=O)C1CCCN(S(=O)(=O)c2c(C)noc2/C=C/N(C)C)C1` (stereo not given): 102%; for `COc1ccc(NC(=O)c2c(-c3ccccc3)noc2C)c(OC)c1`: 97.4%.
`CC(Sc1nnc(Cn2c(=O)sc3ccccc32)n1C)c1ccccc1` (stereo not given): the viability was 92.8%.
Consider `Brc1ccc(-c2noc(CCc3ccccc3)n2)o1`, for which the viability is 102%.
With `CN1CCc2c(sc3c2C(=O)NC(c2ccc(-c4cccc(Cl)c4)o2)N3)C1` (stereo not given), the viability was 97.6%.
As for `CC(OC(=O)c1cc[n+]([O-])cc1)C(=O)Nc1ccc(Cl)cn1` (stereo not given), the viability is 102%.
`CCOc1ccc(S(=O)(=O)Nc2ccccc2C(=O)NCC2CCCO2)cc1` (stereo not given): the viability was 94.1%.
For the compound `Cc1cc(N2CCN(C3CCCCC3)CC2)nc2cccc(O)c12`, the viability was 61%.
In the case of `CCCN(CC1CC1)S(=O)(=O)c1ccc(S(N)(=O)=O)cc1`, the viability was 100%.
Turning to `COc1ccccc1CNC(=O)c1cnc2sccn2c1=O`, the viability was 107%.
As for `NC(=O)C1CCN(CCCNC2CC(=O)N(Cc3ccc(N4CCCC4=O)cc3)C2=O)CC1` (stereo not given), the viability was 98.7%.
With `Cc1ccc(C2=[N+]([O-])C3(CCCCC/C3=N\O)N(O)C2(C)C)o1` (stereo not given), the viability is 99%.
Same read-out and setting: to `NC(=O)C1(N2CCCCC2)CCN(C(=O)c2ccccc2)CC1` belongs 103%.
`CCOc1ccc(Cc2nnc(SCC(=O)c3ccc(OC)cc3)o2)cc1`: the viability was 54.3%.
Still for that read-out and setting: the same measure for `CC(C)CCNC(=O)CCS(=O)(=O)c1cccc2nonc12`: 105%; for `CCn1c(=O)cc(OCC(=O)N2CCc3ccccc32)c2ccccc21`: 96.1%.
